These results are taken from PubChem BioAssay AID504675 (Southern Research Specialized Biocontainment Screening …, 2011).

Active and inactive are the calls of the source.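 How the source made its calls: active means compound blocking phage killing of bacteria by at least 30% at some tested dose; inactive means the rest.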

The assay can be described thus: inhibition of K1F phage lysis of E. coli UTI89, dose response, capsule biogenesis inhibitor project, strain UTI89, C7 control, set 3 (AID 504675). Particulars: E. coli UTI89 K1 capsule; OD600, at 100 µM (top of the series).
As to `COc1cccc(C(=O)Nc2nc3ccc(OC)cc3s2)c1`, the molecule was classed as inactive.
For `COc1cccc(-c2cc(C(=O)O)c3ccccc3n2)c1` the value was “inactive”; for `COc1ccc(C(=O)Nc2nc3ccc(OC)cc3s2)cc1`, “inactive”.
In the case of `COc1ccc2nc(NC(=O)c3ccccc3OC)sc2c1`, the molecule was classed as inactive.
For `COc1ccc2nc(NC(=O)c3ccccc3)sc2c1` the value was “inactive”.
With `COc1ccc2nc(NC(=O)c3ccc(F)cc3)sc2c1` the entry was “inactive”; with `O=C(O)c1cc(-c2cccc(F)c2)nc2ccccc12`, “inactive”.
With `N=c1n(CCN2CCCC2)c2ccccc2n1CC(O)c1ccc(Cl)c(Cl)c1` (centres undefined), the call was inactive.
With `O=C(O)c1cc(-c2ccc(F)cc2)nc2ccccc12` the entry was “inactive”.
